Where “and” joins values, the source holds several entries; their conditions need not be identical. Equal entries are not always repeated. Screen size: about 5,500 compounds; about 2,000 (36%) were called active. About 18% were inconclusive and are not listed. Rule as the data show it: active = normalized growth mostly below about 0.91 (no sharp cut-off); inconclusive = no clear call, values can overlap the other calls; inactive = mostly above about 0.92. The list shows a part of the results.
Experiment: chemical genetic growth profiling, strain panel (AID 1159580);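 also: tested at 20 µM; growth read once vehicle control cultures reached saturation at 30 °C; 1 = growth at the plate median or of vehicle wells; lower values mean less growth of the strain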
Details: S. cerevisiae deletion strains, growth OD
[1] = locus YDL101C, strain DUN1, hits give low values
[2] = locus YHR030C, strain SLT2, hits give low values
[3] = locus YHR079C, strain IRE1, hits give low values
[4] = locus YJL095W, strain BCK1, hits give low values
[5] = locus YJR066W, strain TOR1, hits give low values
[6] = locus YLR113W, strain HOG1, hits give low values
[7] = locus YNL183C, strain NPR1, hits give low values
[8] = locus YOR061W, strain CKA2, hits give low values
[9] = locus YOR231W, strain MKK1, hits give low values
[10] = locus YPL256C, strain CLN2, hits give low values

Measured: normalized growth

COc1cc(OC)c(-c2c(OC)cc(OC)cc2OC)c(OC)c1
inactive: locus YBR021W, strain FUR4, hits give low values 1.05 | locus YBR229C, strain ROT2, hits give low values 1.01 | locus YCL029C, strain bik1, hits give low values 0.997 | locus YDL035C, strain GPR1, hits give low values 1.02 | locus YDL074C, strain BRE1, hits give low values 1.06 | [1] 1.03 | locus YDL185W, strain tfp1, hits give low values 1.03 | locus YDL192W, strain arf1, hits give low values 1.04 | locus YDR101C, strain arx1, hits give low values 1.02 | locus YDR162C, strain NBP2, hits give low values 1.04 | locus YDR318W, strain mcm21, hits give low values 1.03 | locus YDR388W, hits give low values 1.01 | locus YDR502C, strain sam2, hits give low values 1.05 | locus YEL061C, strain CIN8, hits give low values 1.01 | locus YER110C, hits give low values 1.02 | locus YER155C, strain BEM2, hits give low values 1.01 | locus YER167W, strain BCK2, hits give low values 1.01 | locus YGL078C, strain dbp3, hits give low values 1.05 | locus YGL086W, strain mad1, hits give low values 1.04 | locus YGL248W, strain PDE1, hits give low values 1.03 | locus YGR078C, strain PAC10, hits give low values 1.06 | locus YGR135W, strain pre9, hits give low values 1.07 | locus YGR252W, strain gcn5, hits give low values 1.05 | [2] 0.998 | locus YHR079C, strain IRE1 (second series), hits give low values 1.02 | [3] 0.998 | locus YHR094C, strain hxt1, hits give low values 1.03 | locus YHR129C, strain ARP1, hits give low values 1.01 | locus YHR200W, strain rpn10, hits give low values 1.03 | locus YIL066C, strain RNR3, hits give low values 1.02 | locus YIL073C, strain SPO22, hits give low values 1.1 | locus YIL125W, strain kgd1, hits give low values 1.01 | locus YIR030C, strain dcg1, hits give low values 1.02 | [4] 1.09 and 0.999 | locus YJL134W, strain LCB3, hits give low values 1.01 | locus YJL168C, strain set2, hits give low values 1.02 | locus YJL187C, strain SWE1 (second series), hits give low values 1.06 | [5] 0.953 | locus YJR075W, strain HOC1, hits give low values 1.04 | locus YKL009W, strain mrt4, hits give low values 1.06 | locus YKL068W, hits give low values 0.993 | locus YKL085W, strain MDH1 (second series), hits give low values 1.01 | locus YKL085W, strain MDH1, hits give low values 1.01 | locus YKL190W, strain CNB1, hits give low values 1.02 | locus YKR001C, strain vps1, hits give low values 1.05 | locus YLR039C, strain RIC1, hits give low values 1.07 | locus YLR058C, strain SHM2, hits give low values 1.04 | locus YLR102C, strain apc9, hits give low values 1.01 | [6] 1 | locus YLR262C, strain YPT6, hits give low values 1.09 | locus YLR268W, strain sec22, hits give low values 1.02 | locus YLR371W, strain rom2, hits give low values 1.02 | locus YLR418C, strain cdc73, hits give low values 1.13 | locus YML016C, strain PPZ1, hits give low values 1.02 | locus YML032C, strain rad52, hits give low values 1.04 | locus YML124C, strain tub3, hits give low values 1.02 | locus YMR078C, strain ctf18, hits give low values 1.02 | locus YMR223W, strain ubp8, hits give low values 1.04 | locus YMR307W, strain GAS1, hits give low values 1.07 | locus YNL067W, strain RPL9B, hits give low values 1.05 | [7] 0.948 | locus YNL233W, strain BNI4, hits give low values 1.07 | locus YNL250W, strain rad50, hits give low values 1.06 | locus YNL271C, strain bni1, hits give low values 1.02 | locus YNL298W, strain CLA4, hits give low values 1.03 | locus YNL307C, strain MCK1, hits give low values 1.03 | locus YNR052C, strain pop2, hits give low values 1.04 | locus YOL006C, strain TOP1, hits give low values 1.15 | locus YOL012C, strain htz1 0.971 | locus YOL147C, strain pex11, hits give low values 1.03 | [8] 1.02 | locus YOR069W, strain VPS5, hits give low values 1.01 | locus YOR136W, strain idh2, hits give low values 1.03 | locus YOR144C, strain elg1, hits give low values 1.02 | locus YOR184W, strain ser1, hits give low values 1.04 | [9] 0.976 | locus YOR316C, strain cot1, hits give low values 1.03 | [10] 0.997 | locus YPR119W, strain clb2, hits give low values 1.01 | locus YPR141C, strain kar3, hits give low values 1.02 | locus YPR163C, strain tif3, hits give low values 1.03 | locus YPR167C, strain met16, hits give low values 1.03 | strain wtn01, hits give low values 1.03

COc1cc(OC)cc(/C(N)=N\O)c1
active: [6] 0.847
inactive: locus YAR019C, strain CDC15, hits give low values 0.981 | locus YBL105C, strain PKC1, hits give low values 0.99 | locus YBR135W, strain CKS1, hits give low values 0.986 | locus YBR136W, strain MEC1, hits give low values 0.975 | locus YBR160W, strain CDC28, hits give low values 0.993 | locus YDL017W, strain CDC7, hits give low values 0.989 | locus YDL028C, strain MPS1, hits give low values 0.982 | [1] 0.992 | locus YDL108W, strain KIN28, hits give low values 0.982 | locus YDL132W, strain cdc53, hits give low values 0.997 | locus YDL214C, strain PRR2, hits give low values 0.956 | locus YDR052C, strain DBF4, hits give low values 0.991 | locus YDR054C, strain cdc34, hits give low values 0.992 | locus YDR226W, strain ADK1, hits give low values 0.994 | locus YDR477W, strain SNF1, hits give low values 0.958 | locus YER123W, strain YCK3, hits give low values 0.927 | locus YER133W, strain GLC7, hits give low values 0.971 | locus YFL009W, strain cdc4, hits give low values 0.991 | locus YFL029C, strain CAK1, hits give low values 0.975 | locus YFR003C, strain YPI1, hits give low values 0.99 | locus YFR019W, strain FAB1, hits give low values 0.961 | locus YFR028C, strain CDC14, hits give low values 0.994 | locus YGR040W, strain KSS1, hits give low values 0.959 | locus YGR052W, strain FMP48, hits give low values 1.02 | locus YGR092W, strain DBF2, hits give low values 0.943 | [2] 0.874 | [3] 0.909 | locus YHR082C, strain KSP1, hits give low values 0.994 | locus YHR205W, strain SCH9, hits give low values 0.891 | locus YIL147C, strain SLN1, hits give low values 0.963 | [4] 0.875 | locus YJL128C, strain PBS2, hits give low values 0.967 | locus YJL157C, strain FAR1, hits give low values 0.983 | locus YJR016C, strain ILV3, hits give low values 0.997 | locus YJR066W, strain TOR1 (second series), hits give low values 0.929 | [5] 0.966 | locus YKL048C, strain ELM1, hits give low values 0.962 | locus YKL067W, strain YNK1, hits give low values 0.961 | locus YKL101W, strain HSL1, hits give low values 0.925 | locus YKL193C, strain SDS22, hits give low values 0.992 | locus YKL203C, strain TOR2, hits give low values 1.01 | locus YLR133W, strain CKI1, hits give low values 0.958 | locus YLR403W, strain SFP1, hits give low values 0.937 | locus YML070W, strain DAK1, hits give low values 0.943 | locus YMR001C, strain CDC5, hits give low values 0.991 | locus YMR205C, strain PFK2 (second series), hits give low values 0.963 | locus YMR277W, strain FCP1, hits give low values 0.997 | locus YNL006W, strain LST8, hits give low values 0.993 | locus YNL020C, strain ARK1, hits give low values 0.959 | locus YNL161W, strain CBK1, hits give low values 0.988 | [7] 0.95 | locus YNL207W, strain RIO2, hits give low values 0.988 | locus YNL222W, strain SSU72, hits give low values 0.991 | locus YNL307C, strain MCK1 (second series), hits give low values 0.951 | locus YOL078W, strain AVO1, hits give low values 0.991 | locus YOL136C, strain PFK27, hits give low values 0.955 | [8] 0.925 | locus YOR119C, strain RIO1, hits give low values 0.983 | [9] 0.904 | locus YOR329C, strain SCD5, hits give low values 0.987 | locus YPL031C, strain PHO85, hits give low values 0.958 | locus YPL153C, strain RAD53, hits give low values 0.943 | locus YPL204W, strain HRR25, hits give low values 0.973 | locus YPL209C, strain IPL1, hits give low values 0.988 | [10] 0.891 | locus YPR025C, strain CCL1, hits give low values 0.986 | locus YPR106W, strain ISR1, hits give low values 0.988 | locus YPR111W, strain DBF20, hits give low values 0.986 | strain NNK1, hits give low values 0.992 | strain TSCII, hits give low values 0.996

Source: PubChem BioAssay AID1159580 (chemical genetic matrix, 2015)
